Experimental data taken from PubChem BioAssay (Tox21).
“And” between values parts separate entries of the source, which are not always exact repeats. Identical values can stand only once. Records with an inconclusive call do not appear. A call without a number means that no potency is given here. The source made the active and inactive calls. The call rests on the fitted dose curve; in most records, active means well fitted cell-killing curve with a large enough effect in the repeat runs; inconclusive means weak or mixed curves, or effect the other way; inactive means flat fitted curve, though single readings scatter.

Experiment: qHTS assay to identify small molecule agonists of the TGF-beta/Smad signaling pathway - cell viability counter screen (AID 1346829); further: nearly all actives have a fitted effect of over 45% in size
Conditions: SBE-bla HEK293T viability, CellTiter-Glo luminescence, 5 h; series mostly up to 76.8 µM
Description: National Center for Advancing Translational Sciences [NCATS]
NIH Chemical Genomics Center [NCGC]
U.S. Environmental Protection Agency [EPA]
National Institutes of Environmental Health Sciences [NIEHS]
National Toxicology Program [NTP]
U.S. Food and Drug Administration [FDA]
Transforming growth factor beta (TGF-beta) superfamily consists of a large number of structurally related dimeric proteins that act as hormones or local mediators in regulating a wide range of biological functions. This superfamily includes TGF-betas themselves, the bone morphogenetic proteins (BMPs) and the activins. These ligands induce oligomerization of serine/threonine receptor kinases and phosphorylate the cytoplasmic signaling molecules of Smad protein family. CellSensor SBE-bla HEK 293T cell line (Life Technologies, Carlsbad, CA), responsive to TGF-beta was used to screen Tox21 10K compound library for identification of agonists/antagonists of the Smad signaling pathway. This cell line contains a beta-lactamase reporter gene under control of the Smad binding element (SBE) stably integrated into HEK 293T cells. Also cytotoxicity of the compounds was tested in parallel by measuring the cell viability using CellTiter-Glo assay system in the same wells.
Tox21 Assay Protocol Summary:
SBE-bla HEK 293T cells were dispensed at 4,000/well in 6 uL of assay medium into black wall/clear-bottom 1536-well plates using a Multidrop Combi (ThermoFisher Scientific, Waltham, MA) dispenser. After the assay plates were incubated at 37 C and 5% CO2 for an overnight, 23 nL of compounds dissolved in DMSO, positive controls or DMSO only was transferred to the assay plate by a Pintool station (Kalypsys, San Diego, CA). The assay plates were incubated at 37 C and 5% CO2 for 5 hr. One uL of LiveBLAzer B/G FRET substrate (Life Technologies) was added using a Flying Reagent Dispenser (FRD, Aurora Discovery, San Diego, CA) and the plates were incubated at room temperature for 2 hr. Fluorescence intensity (405 nm excitation, 460 nm and 530 nm emissions) was measured using an Envision plate reader (PerkinElmer, Shelton, CT). For cytotoxicity read, 4 uL of CellTiter-Glo reagent (Promega Corporation, Madison, WI) was added to each well of the assay plates using FRD. After 30min incubation at room temperature, the luminescence intensity was measured using ViewLux plate reader (PerkinElmer).
Potency means the concentration at half of the fitted maximal effect.

| SMILES | Potency |
| --- | --- |
| CC[C@H](C)COC(=O)/C=C/c1ccc(N=Cc2ccc(OC)cc2)cc1 | inactive |
| O=C1C(c2[nH]c3ccc(S(=O)(=O)O)cc3c2O)=Nc2ccc(S(=O)(=O)O)cc21 | inactive |
| CCCC(=O)OCCc1ccccc1 | inactive |
| CC(C)NC[C@@H](O)COc1ccc(CC(N)=O)cc1 | inactive |
| FC(F)(F)c1cccc(Cl)c1 | inactive |
| COc1c(C)c2c(c(O)c1C/C=C(\C)CCC(=O)OCCN1CCOCC1)C(=O)OC2 | inactive |
| OC12N=C(c3ccccc3)SC1Cc1cc(Cl)ccc12 (stereo not given) | inactive |
| OC1CCCc2ccccc21 (stereo not given) | inactive |
| CCOC(=O)Cn1cccc1-c1nc(-c2ccc(OC)cc2)c(-c2ccc(OC)cc2)s1 | inactive |
| Cc1cc(C(C)(C)C)cc(C)c1CC1=NCCN1 | inactive |
| c1ccc(C(O[C@@H]2CCCN(CCc3ccc4c(c3)OCO4)C2)c2ccccc2)cc1 | inactive |
| C=CCCC(=O)/C=C/C1C(C)=CCCC1(C)C (stereo not given) | inactive |
| O=C(O)CCN(C1(C(=O)NO)CCCC1)S(=O)(=O)c1ccc(Oc2ccc(F)cc2)cc1 | inactive |
| CCCCC/C=C\C/C=C\CCCCCCCC(=O)O | inactive |
| CC1(C)CCC[C@]2(C)[C@H]3CC(=O)O[C@]3(C)CC[C@@H]12 | inactive |
| CCCCCCCC | inactive |
| CCc1oc2ccccc2c1C(=O)c1cc(I)c(O)c(I)c1 | inactive |
| O=S(=O)(O)c1ccccc1/C=C/c1ccc(-c2ccc(/C=C/c3ccccc3S(=O)(=O)O)cc2)cc1 | inactive |
| CC1(C)CC(O)CC(C)(C)N1 | inactive |
| O=C1NC(=O)[C@@H]2CC=CC[C@H]12 | inactive |

| SMILES | Potency |
| --- | --- |
| COc1cc(S(=O)(=O)O)c(C)cc1N=Nc1c(O)ccc2cc(S(=O)(=O)O)ccc12 | inactive |
| COc1ccc(-c2coc3cc(O)ccc3c2=O)cc1 | inactive |
| CCC(=O)C(=O)CC | inactive |
| CC/C=C\CCCCCO | inactive |
| S=C([S-])NCCNC(=S)[S-].S=C([S-])NCCNC(=S)[S-].[Mn+2].[Zn+2] | inactive |
| O=C(O)c1ccc2cc(C(=O)O)ccc2c1 | inactive |
| Cc1cccc(C(=O)O)c1O | inactive |
| Cc1cc(=O)oc2cc(O)cc(O)c12 | inactive |
| Cc1ccc(C(=O)O)cc1 | inactive |
| OC/C=C/CO | inactive |
| O=C(Nc1ccc2c(O)c(N=Nc3ccc(N=Nc4ccc(S(=O)(=O)O)cc4)cc3)c(S(=O)(=O)O)cc2c1)c1ccccc1 | inactive |
| CCCCCCCC/C=C\CCCCCCCCN | inactive |
| C#C[C@]1(OC(C)=O)CC[C@H]2[C@@H]3CCC4=C/C(=N/O)CC[C@@H]4[C@H]3CC[C@@]21CC | inactive |
| CCc1cccc(CC)c1NC(=O)CN(CC(=O)O)CC(=O)O | inactive |
| CCCCCCCCCCCCCCCC[N+](C)(C)CC | 55.1 µM (active) and 26.8 µM (active) |
| Cc1ccc(C(C)C)cc2c(C)ccc1-2 | inactive |
| O=C1CCc2cc(OCCCCc3nnnn3C3CCCCC3)ccc2N1 | inactive |
| CCCCCCCCCCCCOC(=O)c1ccc(O)cc1 | inactive |
| Fc1ccc(C(c2ccc(F)cc2)N2CCNCC2)cc1 | inactive |
| CCCCCCC1CCCC(=O)O1 (stereo not given) | inactive |
